Assay outcomes (PubChem BioAssay)
CYP2C19 act = increases human CYP2C19 enzyme activity; P33261; recombinant CYP2C19, luciferin-H EGE luminescence; stronger effect = higher value; 0 = fully inhibited enzyme, 1 = untreated enzyme; activation factor at 5 µM; 96,000 tested, under 10 active;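 active = activation factor of at least 2 at 5 µM in the primary screen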
CYP2C9 inhib = human CYP2C9 inhibition. P11712. hit rate 20% among 96,000. inhibition, % at 5 µM. AID 777. CYP2C9 Supersomes, luciferin-H conversion, luminescence;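 active = blocking of liver enzyme CYP2C9 beyond about 50% at 5 µM, limit read from the data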
Target sequence (P11712 whole entry, looked up): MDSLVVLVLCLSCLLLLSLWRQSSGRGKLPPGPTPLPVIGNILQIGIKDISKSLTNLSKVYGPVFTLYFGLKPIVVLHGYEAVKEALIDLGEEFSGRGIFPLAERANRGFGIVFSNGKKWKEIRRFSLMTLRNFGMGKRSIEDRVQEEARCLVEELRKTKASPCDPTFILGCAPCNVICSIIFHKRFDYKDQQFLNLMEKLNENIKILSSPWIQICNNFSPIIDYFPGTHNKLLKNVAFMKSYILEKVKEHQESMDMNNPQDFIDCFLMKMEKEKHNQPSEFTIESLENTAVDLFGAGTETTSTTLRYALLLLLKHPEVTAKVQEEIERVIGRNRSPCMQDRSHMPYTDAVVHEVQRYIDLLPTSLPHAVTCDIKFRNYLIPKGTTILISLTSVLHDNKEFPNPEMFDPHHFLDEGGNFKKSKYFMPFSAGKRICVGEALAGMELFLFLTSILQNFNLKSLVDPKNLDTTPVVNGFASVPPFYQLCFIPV
CYP2C19 inh = blocks human cytochrome P450 2C19; CYP2C19 Supersomes, luciferin-H EGE luminescence, 30 min; inhibition, % at 5 µM; hit rate 21% among 96,000;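 active = CYP2C19 inhibition above a set limit at 5 µM in the primary screen, cut at about 50% in these data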
CYP2C9 act = activators of human CYP2C9; AID 1024; P11712; activation factor at 5 µM; recombinant CYP2C9, luciferin-H conversion, luminescence; stronger effect = higher value; factor 1 = untreated enzyme, 0 = blocked; hit rate 1.4% among 96,000;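 active = activation factor of 2 or more for CYP2C9 at a 5 µM dose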
Large screens that a line does not name were inactive. This is a sample that favours compounds with a hit; in the whole collection about 31% have one here.

COc1ccc(CNc2ccc3c(c2)ncn3-c2ccccc2OC)cc1	CYP2C9 inhib 54, CYP2C19 inh 52
CC(CN1CCCC(C(N)=O)C1)c1ccccc1 (configuration not stated)	none
Cc1ccc(-n2nc(C)c3c2OC(N)=C(C#N)C3c2cccs2)cc1 (configuration not stated)	none
O=S(=O)(NCc1ccccc1)c1ccc2c(c1)OCCO2	none
OC(CN1CCCCC1)Cn1c(C(F)(F)F)nc2ccccc21 (configuration not stated)	none
O=c1c2ccccc2nnn1CSc1nnc(-c2cccnc2)n1-c1ccccc1F	CYP2C19 inh 75.2
Cc1nc2ccc(NC(=O)c3ccc(S(=O)(=O)N4CCOCC4)cc3)cc2s1	none
COC(=O)C1C(=O)c2c(n[nH]c2C)CC1(C)C (configuration not stated)	none
Cc1ccc2oc(-c3ccc(NC(=O)c4cccnc4)cc3)nc2c1	CYP2C9 inhib 63
O=C1N/C(=N/N=C/c2ccccc2)SC1(c1ccccc1)c1ccccc1	CYP2C9 inhib 94
CCCCCNC(=O)c1ccc2c(=O)n(CCOC)c(=O)[nH]c2c1	none
Cn1nc(C(F)(F)F)c(C(=O)Nc2ccc(F)cc2F)c1Sc1cccc(Cl)c1	CYP2C19 inh 54
Cc1cc(=O)oc(C)c1C(=O)OCC(=O)c1ccc2ccccc2c1	CYP2C19 inh 63
COc1ccc(C)cc1NC(=O)CN1CCN(c2ccccc2F)CC1	CYP2C19 inh 70
CCn1c(SCC(=O)Nc2ccccc2C(=O)OC)nnc1-c1ccc(N)cc1	CYP2C19 inh 98.0
CC1=NN(c2ccccc2)C(=O)/C1=C/c1cc2cc(C)ccc2nc1N1CCCCC1	CYP2C9 inhib 81.4, CYP2C19 inh 66.7
COc1ccc(CCNS(=O)(=O)c2ccc3c(c2)OCCO3)cc1	CYP2C19 inh 76
Cc1noc(C)c1S(=O)(=O)N1CCC(C(=O)NC2CCCc3ccccc32)CC1 (configuration not stated)	none
CCCCCC(C)n1[nH]c(=O)cc1N (configuration not stated)	none
Nc1nc(NC(=O)c2cccc(S(=O)(=O)N3CCCCCC3)c2)nc(-c2ccccc2)n1	none
Cc1sc2ncnc(SCC(=O)NCC(C)C)c2c1C	CYP2C9 inhib 60.9
Cc1ccc(SCc2[nH]nc3c2C(c2cccnc2)C(C#N)=C(N)O3)cc1 (configuration not stated)	CYP2C9 inhib 78
COc1cccc(N2CCN(CC(=O)Nc3nc4c(s3)CC(C)CC4)CC2)c1 (configuration not stated)	CYP2C9 inhib 53
CN(C)c1ccc(C(=O)c2ccccc2C(=O)O)c(O)c1	none
CCN(CC)C(=O)COc1cccc2ccccc12	CYP2C19 inh 93.0, CYP2C9 act 3.7
COc1ccc(CCNC(=O)CSc2nc3ccccc3o2)cc1	CYP2C9 inhib 99, CYP2C19 inh 92
COc1ccc([N+](=O)[O-])cc1NC(=S)NC(NC(=O)C(c1ccccc1)c1ccccc1)C(Cl)(Cl)Cl (configuration not stated)	CYP2C9 inhib 69
COc1cc(OC)cc(-c2cc3nc(C)c(CCC(=O)O)c(C)n3n2)c1	none
Cc1noc(C)c1COc1cccc(C(=O)NCc2ccccc2Cl)c1	CYP2C9 inhib 53.2, CYP2C19 inh 58.1
COc1ccccc1C1(CC(=O)N2CCCCC2)CCOC(C(C)C)C1 (configuration not stated)	CYP2C19 inh 50.2
O=C(C1CCCO1)N1CCC(O)(c2ccccc2)CC1 (configuration not stated)	none
Cc1ccccc1-n1cnc2cc(NCc3cccs3)ccc21	CYP2C19 inh 54
COc1cc(SC)ccc1C(=O)NCc1ccc(C)cc1	CYP2C19 inh 91
Cc1ccc(C2C3CSCC=C3C(C#N)=C(N)C2(C#N)C#N)cc1 (configuration not stated)	CYP2C9 inhib 81
Cc1ccc(O)c(-c2cc(C(F)(F)F)[nH]n2)c1	none
Cc1ccc(S(=O)(=O)NC(C)(C)CSc2nnc(N)s2)cc1	CYP2C9 inhib 80, CYP2C19 inh 99
O=C(c1ccc(F)cc1F)N(Cc1ccccn1)Cc1ccco1	CYP2C19 inh 73
CNc1oc(Cc2cccc3ccccc23)nc1C#N	CYP2C19 inh 95.7
C[N+]1(CCOc2ccc([N+](=O)[O-])cc2)CCOCC1	none
C/C(=N/NC(=O)c1cc2ccccc2cc1O)C1C(=O)c2ccccc2C1=O	CYP2C9 inhib 98, CYP2C19 inh 91
Cc1cc(Cl)ccc1Oc1nc(-c2ccccc2)ncc1S(C)(=O)=O	none
Cc1nn(C(C)C(=O)Nc2ccc(Cl)cn2)c(C)c1[N+](=O)[O-] (configuration not stated)	CYP2C19 inh 74
CCCCNC(=O)C1=C(N)C(C(=O)Nc2ccc(C)c(S(=O)(=O)N3CCCCC3)c2)SC1=Nc1ccc(C)cc1C (configuration not stated)	CYP2C9 inhib 79
CCN(CC)C(=O)CN1CCN(c2ccccc2F)CC1	none
Cn1cccc1C(=O)NC(=O)COC(=O)c1ccccc1Sc1ccccc1C#N	none
O=C(CCCC1=NS(=O)(=O)c2ccccc2N1)N1CCN(c2ccccc2)CC1	none
O=C(CSc1nc(-c2ccccc2)nc2ccccc12)Nc1nccs1	none
CCCCCOC(=O)CSc1nnc(-c2ccccc2)c(=O)[nH]1	CYP2C9 inhib 60
Cc1[nH]c(=O)[nH]c(=O)c1S(=O)(=O)N1CCCC(C(=O)NCc2ccco2)C1 (configuration not stated)	CYP2C9 inhib 96.8, CYP2C19 inh 74.2
Cc1cc(SC(C)C(=O)Nc2c(C)n(C)n(-c3ccccc3)c2=O)nc2ccccc12 (configuration not stated)	CYP2C19 inh 78
CCS(=O)(=O)c1nc2ccccc2n1Cc1ccccc1Cl	CYP2C9 inhib 62, CYP2C19 inh 91
O=C(O)C1CC=CCC1C(=O)NCCc1cccc(Cl)c1 (configuration not stated)	none
Cc1csc(NC(=O)c2cc(C)oc2C)n1	none
Cc1ccn2cc(CNS(=O)(=O)c3ccc4c(c3)OCCO4)nc2c1	none
Cc1noc(C)c1S(=O)(=O)N1CCCC(C(=O)N2CCc3ccccc3C2)C1 (configuration not stated)	CYP2C19 inh 73.6
CCOC(=O)N1CCC(N2Cc3cccc(C(=O)N4CCN(C5CCCCC5)CC4)c3C2=O)CC1	CYP2C9 inhib 78
CCOC(=O)CN1C(=O)C(O)=C(C(C)=O)C1c1ccc(F)cc1 (configuration not stated)	none
O=C(NCc1ccccn1)C1CC(c2ccc(Cl)c(Cl)c2)=NO1 (configuration not stated)	none
CCOCCCNC(=O)CC1Oc2ccc(C)cc2NC1=O (configuration not stated)	none
COc1ccc(OCc2nnc3n2N=C(c2ccc(Br)cc2)CS3)cc1	none
CCCOc1ccc(N2C(=O)CC(NCCc3ccc(S(N)(=O)=O)cc3)C2=O)cc1 (configuration not stated)	none
Cc1cc(C)n2ncc(C(=O)Nc3ccc4c(c3)OCO4)c2n1	CYP2C9 inhib 74.5
N#Cc1ccccc1Sc1ccccc1N	CYP2C9 inhib 59.3, CYP2C19 inh 56.6
O=C(COc1ccc2ccccc2c1)NCCNC(=O)COc1ccc2ccccc2c1	none
C/C(=N\NC(=O)c1ccc(Cl)c(Cl)c1)c1cccc(NC(=O)C(C)C)c1	none
CCOc1ccccc1C(=O)N1CCN(C(c2ccccc2)c2ccccc2)CC1	none
Cc1nc(CNS(=O)(=O)c2ccc3c(c2)OCCO3)cs1	CYP2C19 inh 87
Cn1cccc1C(=O)c1ccc(Cl)cc1Cl	none
